“And” between values parts separate entries of the source, which are not always exact repeats. Equal values may be shown once. The source made the active and inactive calls. Rule for the calls: active = hit-call score of the fitted dose curve at least 0.9, where 1 is the maximum; inactive = score below 0.9.

The nature of this assay: ATG_AP_1_CIS: Attagene CIS-FACTORIAL HepG2 Assay for human Activator Protein 1 (AP-1) (AID 2282931). Conditions: HepG2 Attagene cis-factorial AP-1 reporter mRNA; actives raise or lower the signal. The protocol:
ATG_CIS is a cell-based, multiplexed-readout assay that uses HepG2, a human liver cell line, with measurements taken at 24 hours after chemical dosing in a 24-well plate.ATG_AP_1_CIS is one of 52 assay component(s) measured or calculated from the ATG_CIS assay. It is designed to make measurements of mRNA induction, a form of inducible reporter, as detected with fluorescence intensity signals by Reverse transcription polymerase chain reaction (RT-PCR) and Capillary electrophoresis technology.Data from the assay component ATG_AP_1_CIS was analyzed into 1 assay endpoint. This assay endpoint, ATG_AP_1_CIS, was analyzed with bidirectional fitting relative to DMSO as the negative control and baseline of activity. Using a type of inducible reporter, measures of mRNA for gain or loss-of-signal activity can be used to understand the reporter gene at the transcription factor-level as they relate to the gene FOS and JUN. Furthermore, this assay endpoint can be referred to as a primary readout, because this assay has produced multiple assay endpoints where this one serves a reporter gene function. To generalize the intended target to other relatable targets, this assay endpoint is annotated to the dna binding intended target family, where the subfamily is basic leucine zipper.
Human liver HepG2 cells are transiently transfected with multiple reporter transcription units (MRTUs) in 6-well plates using FuGene 6 reagent (Roche; 3 ml FuGene/1 mg DNA). The MRTU constructs are regulated by a cis-regulating element (promoter). […] A major difference between the CIS and TRANS system is that in CIS activities of endogenous TFs are measured, whereas the TRANS assay evaluates changes in activities of exogenous, chimeric NR-Gal4 proteins. […] At the end of 24 hour incubation, total RNA was isolated using TriZol reagent (Invitrogen). The isolated RNA is then reverse-transcribed using oligo(dT) primer and Mo-MLV reverse transcriptase (Invitrogen) with DNAse I (Ambion) treatment for 30 min. The one-tenth of the produced cDNA was amplified by PCR using Taq DNA polymerase (Invitrogen) and two reporter sequence-specific primers. The PCR products were fluorescently labeled by primer extension with 6-arboxyfluorescein (6-FAM) 5'-labeled reporter sequence-specific primer (2 min at 95 C, 20 s at 68 C and 10 min at 72 C) and these products were digested with 5U of HpaI (New England Biolabs) for 2h at 37 C. The fragments were purified using Qiaquick PCR columns (Qiagen), analyzed on an ABI 3130xL genetic analyzer (Applied Biosystems) with peak positions identified by using a set of X-rhodamine (ROX)-labeled MapMarker1000 molecular weight standards (BioVentures). The raw capillary electrophoresis data was processed using Attagraph software (Attagene).
For `O=S(=O)(F)C(F)(F)C(F)(F)C(F)(F)C(F)(F)F`, the result was inactive.
For the molecule `Cc1cc(Cl)ccc1OCCCC(=O)O`, the outcome was inactive.
In the case of `CC(C)CC(C)(c1ccc(O)cc1)c1ccc(O)cc1`, the half-maximal activity concentration (AC50) – broadly, the concentration at which the activity in the assay is half-maximal – was 11.1 µM (active).
On to `C=CCc1ccccc1O`, for which the call was inactive.
The same measure, in the same setting: next, `OC[P+](CO)(CO)CO`: “inactive”; `COC(=O)c1cc(Oc2ccc(Cl)cc2Cl)ccc1[N+](=O)[O-]`: “inactive”; `C=CCN=C=S`: “inactive”.
Still for that read-out and setting: the same measure for `C=C(C)C(=O)OCCCCOC(=O)C(=C)C`: “inactive”; for `ClCCN1CCOCC1`: “inactive”.
For `CCOCn1c(-c2ccc(Cl)cc2)c(C#N)c(Br)c1C(F)(F)F`, the molecule was classed as inactive.
The same measure, in the same setting: the same measure for `CCCCOC(C)=O`: “inactive”; for `C[CH2][Hg][S]c1ccccc1C(=O)O`: “inactive”.
Still for that read-out and setting: next, `Nc1cccnc1`: “inactive”; `C1CCC(C2CCCCC2)CC1`: “inactive”; `CCOP(=S)(OCC)SCSc1cc(Cl)ccc1Cl`: “inactive”.
Consider `O=c1oc2ccccc2c(O)c1C(CC(O)c1ccc(-c2ccc(Br)cc2)cc1)c1ccccc1` (stereo not given), for which the AC50 was 7.97 µM (active) and 57.9 µM (active).
On to `Nc1nc(N)nc(Cl)n1`, for which the result was inactive.
The same measure, in the same setting: next, `O=C/C(Cl)=C(/Cl)C(=O)O`: “inactive”; `C=CCOC(F)(C(F)(F)F)C(F)(F)F`: “inactive”; `Clc1cccc(Cl)c1Cl`: “inactive”.
The same measure, in the same setting: the same measure for `CC(C)C(C)(N)C#N` (stereo not given): “inactive”.
On the same count and under the same terms, next, `O=C(Cl)OCCOCCOC(=O)Cl`: “inactive”; `CCOc1cc(C=O)ccc1O`: “inactive”; `O=C(CBr)c1ccc(O)cc1`: “inactive”.
In the case of `OCCCCO`, the molecule was classed as inactive.
With `O=NN1CCCCCC1`, the molecule was classed as inactive.
Same read-out and setting: next, `Clc1cccc(Cl)c1`: “inactive”.
The same measure, in the same setting: next, `Cc1ccc(OP(=O)(Oc2ccc(C)cc2C)Oc2ccc(C)cc2C)c(C)c1`: “inactive”; `Nc1ccc(Br)cc1`: “inactive”.
Same read-out and setting: the same measure for `O=C(NC(=O)c1c(F)cccc1F)Nc1cc(Cl)c(Oc2ncc(C(F)(F)F)cc2Cl)c(Cl)c1`: “inactive”.
Take `CC(C)[N+](=O)[O-]`: the molecule was called inactive.
Turning to `OC[C@@H](O)[C@H]1O[C@@H]2O[C@H](C(Cl)(Cl)Cl)O[C@@H]2[C@H]1O`, the outcome was inactive.
`CNC(=O)N(C)c1nc2ccccc2s1`: the outcome was inactive.
On to `CNC(=O)CSP(=O)(OC)OC`, for which the call was inactive.
Same read-out and setting: the same measure for `O=C(CCl)NCO`: “inactive”; for `CC(C)[C@H](C(=O)OC(C#N)c1cccc(Oc2ccccc2)c1)c1ccc(OC(F)F)cc1` (stereo not given in full): “inactive”; for `CC(F)(F)CC(F)(F)F`: “inactive”.
On the same count and under the same terms, the same measure for `C=CC(F)(C(F)(F)F)C(F)(F)C(F)(F)F` (stereo not given): “inactive”.
For `CN(C)[C@@H]1C(=O)C(C(N)=O)=C(O)[C@@]2(O)C(=O)C3=C(O)c4c(O)ccc(Cl)c4[C@@](C)(O)[C@H]3C[C@@H]12`, the AC50 was 26.3 µM (active).
Regarding `C#C[C@]1(O)CC[C@H]2[C@@H]3CCC4=CC(=O)CC[C@]4(C)[C@H]3CC[C@@]21C`, the outcome was inactive.
